This is one part of a sample in which hits are shown more often than they occur.
GluA2 TARP mod: GluA2-stargazin AMPA receptor complex modulation. calls only at 30 µM. HEK293 GluA2+stargazin, membrane potential dye (FDSS), glutamate EC50; hits were called plate by plate, in both directions. O88602+P19491. AID 1259245. 40,000 tested, 3.5% active;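 active = any of four per-well response measures lying three or more SD from its plate-wide compound average, in either direction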
Target sequence (O88602 whole entry, looked up): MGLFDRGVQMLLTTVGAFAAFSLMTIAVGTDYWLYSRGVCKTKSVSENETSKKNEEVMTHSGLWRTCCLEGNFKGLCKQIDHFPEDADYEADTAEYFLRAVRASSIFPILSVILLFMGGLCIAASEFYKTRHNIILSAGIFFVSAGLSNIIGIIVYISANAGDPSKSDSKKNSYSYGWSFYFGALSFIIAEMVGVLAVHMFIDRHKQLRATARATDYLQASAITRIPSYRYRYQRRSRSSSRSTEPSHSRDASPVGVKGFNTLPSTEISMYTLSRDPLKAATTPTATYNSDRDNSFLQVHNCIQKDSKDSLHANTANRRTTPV
Target sequence (P19491 whole entry, looked up): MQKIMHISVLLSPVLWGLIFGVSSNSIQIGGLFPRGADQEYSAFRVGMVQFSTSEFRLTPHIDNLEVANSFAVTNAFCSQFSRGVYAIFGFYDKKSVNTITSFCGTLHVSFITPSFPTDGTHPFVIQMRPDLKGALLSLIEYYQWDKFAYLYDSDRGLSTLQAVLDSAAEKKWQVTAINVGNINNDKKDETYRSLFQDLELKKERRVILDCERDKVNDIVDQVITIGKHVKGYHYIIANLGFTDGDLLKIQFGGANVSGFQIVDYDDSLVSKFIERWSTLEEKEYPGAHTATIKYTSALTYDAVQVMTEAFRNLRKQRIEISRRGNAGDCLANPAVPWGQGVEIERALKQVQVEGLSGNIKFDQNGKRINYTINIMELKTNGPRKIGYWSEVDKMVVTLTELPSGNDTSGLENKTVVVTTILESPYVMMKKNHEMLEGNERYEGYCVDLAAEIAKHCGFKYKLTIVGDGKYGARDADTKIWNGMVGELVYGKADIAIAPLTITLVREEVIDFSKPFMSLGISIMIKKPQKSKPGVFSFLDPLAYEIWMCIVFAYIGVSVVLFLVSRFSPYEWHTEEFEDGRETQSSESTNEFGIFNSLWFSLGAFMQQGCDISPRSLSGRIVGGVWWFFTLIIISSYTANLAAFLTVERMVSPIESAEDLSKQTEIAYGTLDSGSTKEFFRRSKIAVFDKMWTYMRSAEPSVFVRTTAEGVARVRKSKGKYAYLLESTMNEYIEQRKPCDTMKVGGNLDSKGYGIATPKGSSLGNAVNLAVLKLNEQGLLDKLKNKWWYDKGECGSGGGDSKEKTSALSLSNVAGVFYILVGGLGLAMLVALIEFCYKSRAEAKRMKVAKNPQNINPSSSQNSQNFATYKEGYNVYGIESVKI
GIRK2 activator: GIRK2 channel activators by thallium flux; 34,000 tested, under 10 active; HEK293 GIRK2/NPY4 cells, thallium flux fluorescence; AID 1259324; activation (% efficacy), % for hits at 37.5 µM; P48051;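 active = primary screen hit, no activity in plain HEK293 cells, and in GIRK2-only cells above 5% efficacy rising with concentration; inactive = the rest, including fluorescent compounds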;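 note: efficacy is normalized control-subtracted fluorescence 15 s after thallium addition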
Numbers without * were called inactive; i = inactive; · = no result given; + = active, no number; ! = not confirmed by another sample.

SMILES | GluA2 TARP mod | GIRK2 activator
O=C(CN1CCN(CC(=O)Nc2cccc(F)c2)CC1)Nc1ccc(Cl)cc1 | + | ·
CS(=O)(=O)Oc1ccc2c(c1)O/C(=C\c1c(Cl)cccc1Cl)C2=O | i | ·
COc1ccc(-n2nnc3c(N4CCN(C(=O)c5ccccc5Cl)CC4)ncnc32)cc1 | i | ·
O=C(CSc1nc(=O)n(CCO)c2c1CCCC2)Nc1cccc([N+](=O)[O-])c1 | i | i
COc1cc(C)c(C)cc1S(=O)(=O)NCC1CCN(C2CCCC2)CC1 | i | i
CCN(C1CCCCC1)S(=O)(=O)c1ccc(C(=O)Nc2ncnc3sccc23)cc1 | + | i
COc1ccc(Nc2cc(C)nc(NCCNC(=O)c3nccc(C)n3)n2)cc1 | · | i
Cc1cc(C)c(C(=O)NCCc2ccccc2)c(C)c1 | +! | i
COCCN1CCC(CNC(=O)C2CCN(S(C)(=O)=O)CC2)CC1 | · | i
COc1cc(/C=C/C(=O)NCC2CCN(S(=O)(=O)C3CC3)CC2)cc(OC)c1OC | i | i
COc1ccc(N2CCCS2(=O)=O)cc1NC(=O)Nc1cccs1 | i | i
Cc1cccc(Nc2ccc(N3CCN(C(=O)c4ccccc4)CC3)nn2)n1 | · | i
CC(C)N1CCC(CNS(=O)(=O)c2ccc(F)c(Cl)c2)CC1 | i | i
O=C(NCC1(O)CCCC1)c1cc(Cl)ccc1Cl | i | i
CSc1ccccc1CN1CCC(CN)CC1 | i | i
CCc1nnc(-c2ccc(NC(=O)c3ccccc3)cc2)o1 | i | i
O=C(Nc1nnc(Cc2cccs2)o1)c1cc2cc([N+](=O)[O-])ccc2s1 | i | i
CC(c1ccccc1)n1c(N2CCCC2)nc2c1c(=O)n(C)c(=O)n2C (stereo unspecified) | i | i
COc1nn(C)cc1-c1nnc(SCC(=O)Nc2ccc3c(c2)OCO3)n1C | i | i
O=S(=O)(N1CCOCC1)n1nnc2ccccc21 | i | i
COc1ccc(C(CNC(=O)c2ccccc2Br)N2CCOCC2)cc1 (stereo unspecified) | + | i
O=S(=O)(N1CCOCC1)n1c(Cc2ccccc2)nc2ccccc21 | + | i
CCOCC(=O)Nn1cnc2c(cnn2C(C)(C)C)c1=O | + | ·
COc1ccc(-n2c(C)nc3ccc(NC(=O)c4ccc(OC)cc4OC)cc3c2=O)cc1 | i | ·
Cc1nnsc1C(=O)Nc1ccc2c(c1)N(C(=O)C1CC1)CC2 | i | i
SMILES | GluA2 TARP mod | GIRK2 activator
CCOC(=O)c1oc2ccccc2c1NC(=O)c1cc(C)nn1CC | i | i
O=C(NCC1CCN(c2ncccn2)CC1)c1c(F)cccc1F | i | i
CCCc1nnsc1C(=O)N1CCC(c2nnc(C(C)C)o2)CC1 | i | i
CS(=O)(=O)N1CCCCC1C(=O)Nc1ccc(-c2nc3ccccc3s2)c(O)c1 (stereo unspecified) | i | i
CCOc1ccc2ccccc2c1C(=O)NCCOc1ccccc1 | + | i
Cc1ccc(CNC(=O)CSc2ccc(NC(=O)C3CC3)nn2)cc1 | i | i
COc1ccccc1C1(CNC(=O)c2cnc3ccccc3n2)CCOCC1 | i | i
O=C(Cn1cnc(-c2ccccc2)cc1=O)NCCC(c1ccccc1)c1ccccc1 | i | i
CC(=O)Nc1cccc(NC(=O)CCCn2nc(-c3ccccc3)ccc2=O)c1 | i | i
Cn1ccc(C(=O)N(Cc2cccnc2)c2nc3c(Cl)cccc3s2)n1 | i | i
Cc1ccc(C)c(Sc2cc(N3CCC(C(=O)NCCN4CCCC4)CC3)ncn2)c1 | i | i
O=C(OCN1C(=O)c2ccccc2C1=O)C1CCCCC1 | i | ·
O=C(NCC(O)(c1cccs1)C1CC1)NC1CCCCC1 (stereo unspecified) | + | i
CCCCN1CC(c2nc3ccccc3n2CCOc2ccccc2)CC1=O (stereo unspecified) | i | ·
CCOCCn1c(-n2nc(C)cc2C)nc2c1c(=O)n(Cc1cccc(C)c1)c(=O)n2C | + | i
COc1ccccc1-c1ccc(N2CCC(C(=O)N3CCN(c4ccccc4OC)CC3)CC2)nn1 | i | i
CCOc1ccc(-n2nnnc2CN2CCN(C(=O)c3c(F)cccc3Cl)CC2)cc1 | + | i
CCCc1cc(NCC2CCCO2)n2c(nc3ccccc32)c1C#N (stereo unspecified) | + | i
COc1ccccc1S(=O)(=O)NCC(c1cccn1C)N(C)C (stereo unspecified) | i | i
O=C(c1cc(-c2ccco2)on1)N1CCC(c2cccs2)CC1 | i | i
COc1ccc(F)cc1S(=O)(=O)N1CCN(S(=O)(=O)c2cc(F)ccc2OC)C(C)C1 (stereo unspecified) | i | ·
COc1ccc(SCC2CCN(C(=O)c3ccccc3Br)CC2)cc1 | · | i
COCCNC(=O)CCc1csc(NC(=O)c2ccc[nH]c2=O)n1 | + | i
COCCN(CC(O)CON=C1c2ccccc2-c2ccccc21)S(C)(=O)=O (stereo unspecified) | i | i
COc1ccc(-c2nnc(NC(=O)C3CCCN3S(C)(=O)=O)o2)c(OC)c1 (stereo unspecified) | i | i
SMILES | GluA2 TARP mod | GIRK2 activator
COc1cn(CC(=O)Nc2ccc([N+](=O)[O-])cc2)c(CSc2ncccn2)cc1=O | i | i
CC(=O)N1CCN(c2oc(-c3ccccc3C)nc2S(=O)(=O)c2ccc(C)cc2)CC1 | + | i
CC(C)c1nnc(C2CCN(C(=O)C3c4ccccc4Oc4ccccc43)CC2)o1 | i | i
CC1Cc2cc(-c3cc(CC(=O)NC4CCCC4)no3)ccc2O1 (stereo unspecified) | + | i
Cn1ccc(C(=O)N(CCN2CCOCC2)c2nc3ccccc3s2)n1 | + | i
Cc1ccc(NS(=O)(=O)c2ccccc2)c(C(=O)c2ccccc2)c1 | + | ·
COc1ccc(S(=O)(=O)CCCC(=O)Nc2nc(-c3cc([N+](=O)[O-])cs3)cs2)cc1 | + | i
CC(=O)Nc1cccc(NS(=O)(=O)c2ccc(N3C(=O)CCS3(=O)=O)cc2)c1 | i | i
O=C(Nc1nc2ccc([N+](=O)[O-])cc2s1)c1ccc(=O)n(Cc2c(F)cccc2Cl)c1 | + | i
COc1ccc(OC)c(-c2cc(C(=O)NCC#CCN3CCc4ccccc4C3)n(C)n2)c1 | i | i
CCc1ccc(S(=O)(=O)Nc2ccc3c(c2)N(C(=O)C2CC2)CC3)s1 | + | i
CCOC(=O)N1CCN(C(=O)c2nn(-c3ccc(F)cc3)cc2OCC)CC1 | i | i
CCOc1ccc2ccccc2c1C(=O)NCC(c1ccc(F)cc1)N1CCOCC1 (stereo unspecified) | + | ·
Cc1cccc(NC(=O)Cn2c(C)cc(C)c(S(=O)(=O)c3ccccc3)c2=O)c1 | i | ·
COc1ccc(CCS(=O)(=O)NCC(C)(O)c2ccc3c(c2)OCO3)cc1 (stereo unspecified) | i | i
CCCCC(=O)Nc1nnc(-c2ccnn2C(C)C)o1 | i | i

High-throughput results: PubChem BioAssay, several laboratories
